In all, about 2,100 compounds went through this assay and about 210 (10%) were called active. Another 53% or so got no clear call; they are omitted. Calls come from the whole dose curve; as a rule, active = well fitted inhibition curve with a large enough effect; inconclusive = small, poorly fitted or top-dose-only effect, or effect the other way; inactive = no such curve, though single readings can be large or run the other way. The list shows a part of the results.
Test: IN Cell qHTS Assay for Inhibitors of the mTORC1 Signaling Pathway in MEF (Tsc2-/-, p53-/-) Cells: Sytravon; note: nearly all actives have a fitted effect of over 60% in size
Details: phospho-rpS6 immunofluorescence, 24 h; series mostly up to 38.3 µM; activity, negative = inhibition: at the top concentration
Procedure, shortened: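 Immunofluorescence of rpS6 phosphorylation (Ser235/236) in mouse embryonic fibroblasts lacking Tsc2 and p53, after 24 h compound exposure; Hoechst-normalized signal imaged, each well scored as % active cells relative to rapamycin (7.5 nM) and DMSO controls.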
Potency is the fitted concentration of half-maximal effect.

SMILES | activity, negative = inhibition | Potency
Cc1cccc(-n2ncc3c(Nc4c(C)cc(C)cc4C)ncnc32)c1 | – | 3.69 µM (active)
COc1ccc(CNC(=O)c2cc(-c3ccc(Br)s3)nc3ccccc23)c(OC)c1 | -13.5% (inactive) | –
CCN(c1ccccc1)S(=O)(=O)c1ccc(NC(=O)c2nc(S(C)(=O)=O)ncc2Cl)cc1 | – | 2.07 µM (active)
O=C(NCc1ccccc1Cl)c1cnc(N2CCCCC2)c2ccccc12 | -24.1% (inactive) | –
COc1ccc(Cn2c(C(=O)O)c(CNC3CCCCCC3)c3ccc(OC)cc32)cc1 | -22.6% (inactive) | –
CCN(CC)S(=O)(=O)c1ccc2oc(C(=O)NCc3ccccc3OC)c(C)c2c1 | 4.33% (inactive) | –
Cc1ccc(NC(=O)/C=C\C(=O)N(c2ccc(C(C)C)cc2)C(C(=O)NCc2ccco2)c2ccc(F)cc2)cc1 (stereo not given) | 6.25% (inactive) | –
CC(C)c1nn2c(=O)cc(COC(=O)c3ccc(NC(=O)c4cccs4)cc3)nc2s1 | 0% (inactive) | –
CCOC(=O)c1c(-c2ccccc2)oc2ccc(N(C(C)=O)S(=O)(=O)c3ccc(CC)cc3)cc12 | -2.37% (inactive) | –
COc1ccccc1Nc1c2c(nc3ccc(NC(=O)c4ccc(OC)c(OC)c4)cc13)CCCC2 | – | 1.65 µM (active)
COc1cc(CNc2ccc3c(c2)ncn3C(C)C)cc(OC)c1OC | -19.3% (inactive) | –
CCCN1Cc2cccc(C(=O)Nc3ccc(OC)cc3OC)c2C1=O | 13.5% (inactive) | –
CCc1ccc(NC(=O)c2ccc(F)c(S(=O)(=O)NC3CCCCCC3)c2)cc1 | 6.25% (inactive) | –
CC(=O)N1CCc2cc(CNS(=O)(=O)c3cccs3)ccc21 | 21.8% (inactive) | –
CCCCOC(=O)c1ccc(NC(=O)Cc2coc3ccc(C(C)C)cc23)cc1 | -1.11% (inactive) | –
CCN1CCc2c(sc(NC(=O)c3ccc(S(=O)(=O)N4CCCC(C)C4)cc3)c2C(=O)OC)C1 (stereo not given) | 6.25% (inactive) | –
Cc1ccc(C)c(NC(=O)c2nc(S(=O)(=O)Cc3ccc(F)cc3)ncc2Cl)c1 | – | 3.29 µM (active)
Cc1cccc(-c2nc3cc(NC(=O)Cc4ccc(Cl)cc4)ccc3o2)c1 | -15.8% (inactive) | –
CC(C)c1ccc(NC(=O)c2ccc(F)c(S(=O)(=O)N3CCN(c4ccccc4F)CC3)c2)cc1 | 6.25% (inactive) | –
COc1ccccc1CNC(=O)CCc1c(C)c2ccc(OC)c(C)c2oc1=O | – | 1.47 µM (active)
CCc1ccccc1-n1c(SCC(=O)Nc2ccc(C)cc2)nc2n[nH]c(C)c2c1=N | 0% (inactive) | –
COc1ccc(Nc2cc(C(=O)NCCCN(C)Cc3ccccc3)c3ccccc3n2)cc1 | 0% (inactive) | –
COc1ccc(CCNC(=O)c2cc3n(n2)CCCN(Cc2ccc(C)cc2)C3=O)cc1OC | -1.23% (inactive) | –
CCCOC(=O)c1cccc(NC(=O)c2c(-c3ccccc3Cl)noc2C)c1 | 0.806% (inactive) | –
CC(C)c1ccc(NC(=O)C2Cc3ccccc3N2C(=O)c2ccccc2)cc1 (stereo not given) | -4.76% (inactive) | –

SMILES | activity, negative = inhibition | Potency
COc1ccccc1CCNC(=O)C(=O)NCC(c1cccnc1)N1CCN(c2ccccc2)CC1 (stereo not given) | -1.98% (inactive) | –
COc1ccc(CCNC(=O)c2nn(C)c3c2CSc2ccccc2-3)cc1OC | -7.86% (inactive) | –
CCOc1ccc(CCNC(=O)c2cc3c(-c4ccccc4F)nn(C)c3s2)cc1 | 19.4% (inactive) | –
COc1cccc(Nc2sc(C(=O)c3ccc(F)cc3)c(N)c2C(=O)NCc2ccc(C)cc2)c1 | 0% (inactive) | –
O=C(NC1CCN(Cc2ccccc2)CC1)c1ccc(Cn2c(=O)c3ccccc3n(Cc3ccc(F)cc3)c2=O)cc1 | – | 2.61 µM (active)
COc1ccccc1Nc1nn2c(=O)c3ccc(C(=O)NCCC4=CCCCC4)cc3nc2s1 | -95.7% (inactive) | –
CCCNC(=O)C1CCN(Cc2cc3ccccc3n2Cc2ccccc2)CC1 | -17.9% (inactive) | –
COc1ccc(CNC(=O)CCCc2cn(C)c3ccccc23)c(OC)c1 | 6.25% (inactive) | –
CCCCN(CCCC)CCCNC(=O)c1cc(-c2ccc(Cl)s2)nc2ccccc12 | 25.2% (inactive) | –
Cc1ccc(CN2C(=O)C(O)(CC(=O)c3ccc(C)cc3)c3ccccc32)cc1 (stereo not given) | – | 16.5 µM (active)
O=C(NCCCc1nc2ccccc2n1Cc1ccc(Cl)cc1)c1ccco1 | -10.8% (inactive) | –
COc1ccccc1C(=O)OCc1cc(=O)n2nc(C3CC3)sc2n1 | 0.274% (inactive) | –
Cc1ccccc1NC(=O)CSc1nc2ccc(NC(=O)c3ccccc3)cc2s1 | -6.34% (inactive) | –
CCN(CC)c1cc(C)c2cc(NC(=O)c3ccccc3Cl)ccc2n1 | -4.11% (inactive) | –
O=C(COc1ccc2oc3c(c2c1)CCCC3)Nc1cccc(Br)c1 | -25.2% (inactive) | –
O=C(NCC1CCN(Cc2cccc(F)c2)CC1)c1cc2ccc3cccnc3c2[nH]1 | -23.5% (inactive) | –
Cc1ccc(NC(=O)c2cc(S(=O)(=O)NC3CCCCC3)ccc2F)cc1Cl | 6.25% (inactive) | –
Cc1ccc(-c2nc3scc(CCNC(=O)c4cccc(Br)c4)n3n2)cc1 | 0% (inactive) | –
CCOc1ccc(Nc2nc(Nc3ccc(OCC)cc3)nc(N3CCOCC3)n2)cc1 | – | 0.826 µM (active)
CC1CCn2c(nc3cc(C(=O)NCc4ccccc4)ccc32)C1 (stereo not given) | 4.17% (inactive) | –
Cc1cc(N2CCN(C)CC2)nc2ccc(NC(=O)c3ccc(C(C)(C)C)cc3)cc12 | – | 1.85 µM (active)
COc1ccc(OC)c(NC2=C(c3ccccc3)C(=O)c3ccccc32)c1 | -54.5% (inactive) | –
O=C(NCCCN1CCN(c2ccccc2F)CC1)c1nnc(Cc2ccc(Cl)cc2Cl)o1 | -19.5% (inactive) | –
Cc1cccc(Cc2c(C)nc3nc(SCC(=O)NCc4ccc(F)cc4)nn3c2C)c1 | -21.1% (inactive) | –
O=C(Nc1ccc(Br)cc1)c1cc(S(=O)(=O)NC2CCCC2)ccc1F | 6.25% (inactive) | –

From PubChem BioAssay AID504465 (National Center for Advancing Translational Sciences (NCATS), 2011)
